# Laboratory results from PubChem BioAssay.
# Assay: viability loss with induced miR-34 in A549 – imaging, A549 dox-inducible miR-34, nuclei and caspase counts, primary screen (AID 1347080); also: test concentration not given here
# Details: A549 miR-34 inducible, Hoechst nuclei count, 48 h; measured here: total cells with miR-34 induction; stronger effect = lower value
row,Structure (SMILES),cell count
1,O=C(OCc1ccccc1)[C@H](O)c1ccccc1,5580
2,CCCCC[C@H](O)/C=C/[C@H]1[C@H](O)CC(=O)[C@@H]1CCCCCCCCC(=O)O,5400
3,CCCCCCCCCCCCCCP(=O)(O)O,4910
4,CCCCCCCC/C=C\CCCCCCCC(=O)N[C@H](CO)Cc1ccc(O)cc1,6010
5,CCCCC[C@@](C)(O)/C=C/[C@@H]1C(C/C=C\CCCC(=O)O)[C@@H](O)C[C@H]1O (stereo not given in full),6110
6,CCCCC[C@H](O)/C=C/[C@@H]1[C@H]2CC(CCCCC(=O)O)O[C@H]2C[C@H]1O (stereo not given in full),6700
7,CCCCC[C@H](O)/C=C/[C@@H]1[C@H](CCCCCCC(=O)O)[C@@H](O)C[C@H]1O,6250
8,CC(=O)O[C@@]12C[C@@H](C)[C@@]3(O)[C@@H](C=C(CO)C[C@]4(O)C(=O)C(C)=C[C@@H]34)[C@@H]1C2(C)C,5200
9,CCCCCCCCCCCCCCCCOC[C@H](COP(=O)([O-])OCC[N+](C)(C)C)OCC,5080
10,CCCCCCCCCCCCCCCC(=O)N[C@H](C)CO,5780
11,CCCCC[C@](C)(O)/C=C/[C@@H]1[C@@H](C/C=C\CCCC(=O)O)[C@@H](O)C[C@H]1O,5410
12,CCCCCCCC/C=C\CCCCCC(=O)O,5490
13,Cc1c(C)c2c(c(C)c1O)CCC(C)(CCCC(C)C(=O)O)O2 (stereo not given),5890
14,CCCCC[C@@](C)(O)/C=C/[C@@H]1[C@@H](C/C=C\CCCC(=O)OC)[C@@H](O)C[C@H]1O,5940
15,COc1ccc(/C=C/c2ccccc2F)cc1,5810
16,CCCCCCCCCCOc1ccc(OCC(=O)Cn2cc(C(=O)OC)c3cc(C(=O)O)ccc32)cc1,6240
17,OCCC/C=C/c1ccccc1,5920
18,CC(C)=CCC/C(C)=C/CC/C(C)=C/CC[C@]1(C)CCc2cc(O)cc(C)c2O1,5270
19,CC(C)(C)OC(=O)Nc1cccc2[nH]ccc12,4970
20,CCCCCCC[C@H](O)/C=C/[C@@H]1[C@@H](C/C=C\CCCC(=O)O)[C@@H](O)C[C@H]1O,6150

row,Structure (SMILES),cell count
1,O=P(O)(O)OC1[C@H](O)[C@H](O)C(O)[C@H](O)[C@H]1O (stereo not given in full),6420
2,C[C@]12CC[C@@H]3c4cc(O)c(O)cc4CC[C@H]3[C@@H]1CC[C@@H]2O,5010
3,CC#CCC(C)[C@@H](O)/C=C/[C@@H]1[C@H]2C/C(=C\CCCC(=O)O)C[C@H]2C[C@H]1O (stereo not given in full),4970
4,CCCCCCCCCCCCCCCCCC(=O)N[C@H]1CCOC1=O,6650
5,CCCCCC/C=C\CCCCCCCC(=O)OCC,5560
6,NC(=O)CCC/C=C\C[C@@H]1[C@@H](/C=C/[C@@H](O)CCc2ccccc2)[C@H](O)C[C@@H]1O,6210
7,CCCCC/C=C/C/C=C/CCCCCCCC(=O)O,6880
8,CC(C)Oc1ccc(Cc2ccc(NC3=NCCN3)cc2)cc1,5900
9,OC1C[C@@H]2[C@@H](CC[C@@H](O)CCc3ccccc3)[C@H](O)C[C@@H]2O1 (stereo not given in full),6130
10,CCCC[C@H](C)C[C@H](O)/C=C/[C@@H]1[C@@H](CCCCCCC(=O)O)[C@@H](O)C[C@H]1O,5490
11,CCNC1=N[C@@H]2[C@@H](O)[C@H](O)[C@@H](CO)O[C@@H]2S1,6020
12,CCCCC[C@H]1/C=C/[C@@H]2[C@@H](C/C=C\CCCC(=O)O1)[C@@H](O)C[C@H]2O,4270
13,CCCCCCCCCC(=O)N[C@@H](CN1CCOCC1)[C@@H](O)c1ccccc1,5480
14,O=C(O)CCCCCC[C@@H]1C(=O)NC(=O)N1CCC(O)C1CCCCC1 (stereo not given in full),5520
15,O=C(O)CCC/C=C\C[C@H]1[C@@H](/C=C/[C@@H](O)CCc2ccccc2)[C@H](O)C[C@@H]1O,5490
16,O=C(O)CCCCCCCCCCCNC(=O)NC12CC3CC(CC(C3)C1)C2,5310
17,COc1ccc(/C=C/c2cc(O)cc(O)c2)cc1O,5710
18,CCCCC(C)(C)[C@H](O)/C=C/[C@H]1C=CC(=O)[C@@H]1CCCCCCC(=O)O,5490
19,O=C(O)CCCCCCC1C(=O)N(Cc2ccccc2)C(=O)N1NCC(O)C1CCCCC1 (stereo not given),5360
20,CC(C(=O)Nc1cccc(N=Cc2c(O)ccc3ccccc23)c1)c1ccccc1 (stereo not given),5970
